PubChem BioAssay
Where “and” joins values, the source holds several entries; their conditions need not be identical. Equal entries are not always repeated. Calls of active or inactive are those of the source.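 Rule for the calls, unless noted: active = normalized viability below 100% at a tested concentration; inactive = the rest.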

Legend:
[1] = stimulators of nuclear beta-catenin in C2C12, primary screen, imaging, WNT3A-conditioned medium, mouse C2C12, NPC library (AID 1117326; in the data active = nuclear beta-catenin stimulation mostly above about 4.2%, no sharp cut-off; inactive = mostly below about 10%); details: stronger effect = higher value
[2] = stimulators of insulin release from INS-1E, primary screen, cell-based, 5 mM glucose, NPC library (AID 1117329;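 active = compound raises insulin release from rat beta cells at 5 mM glucose, no numeric limit stated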); details: rat INS-1E insulin secretion, at 10 µM, stronger effect = higher value
[3] = growth inhibition of GSK3B-pretreated HCT116 cells – cell-based, CellTiter-Glo, 0.2 to 20 µM (AID 1117336;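 active = compounds lowering colon cancer cell viability after pretreatment blocking the GSK3B kinase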); details: HCT116 viability after GSK3B inhibitor, at 20 µM, stronger effect = higher value
[4] = inhibition of endothelial tube formation, primary screen, imaging, VEGF stimulated, CD31 staining, tube area, NPC library (AID 1117340;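 active = compound that reduces growth-factor-driven endothelial tube area in a mixed cell culture, no cutoff stated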); details: VEGF-stimulated ADSC/ECFC co-culture, at 10 µM, stronger effect = higher value
[5] = glucagon-like peptide 1 release enhancers, primary assay, NCI-H716 cell line, NPC library (AID 1117341;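 active = compound raises GLP1 secretion from the human gut endocrine cells, with no numeric limit stated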); details: NCI-H716 cells, at 10 µM, stronger effect = higher value
[6] = HCT116 colon cancer cell growth inhibition, primary screen, CellTiter-Glo luminescence, NPC library (AID 1117342;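 active = compounds that lower survival of HCT116 colon cancer cells in the luminescence readout, no numeric limit stated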); details: at 20 µM (top of the series)
[7] = CellTiter-Glo luminescent readout of SW480 viability loss, NPC library primary (AID 1117343;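 active = compounds that lower viability of the colon cancer cells in the luminescence readout, with no numeric limit stated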); details: CellTiter-Glo luminescence; at 20 µM (top of the series)
[8] = decreased DLD-1 cellular survival, CellTiter-Glo luminescent readout, NPC compound collection, primary HTS (AID 1117346;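 active = compounds that lower survival of DLD-1 colon cancer cells in the luminescence readout, no cutoff given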); details: DLD-1 viability, CellTiter-Glo luminescence; at 20 µM (top of the series)
[9] = molecular target: 6-phosphogluconate dehydrogenase, decarboxylating (Homo sapiens) (UniProt P52209); experiment: 6PGD enzyme inhibitors, primary screen, biochemical, human, recombinant enzyme, NADPH absorbance (AID 1159550;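 active = at least 20% inhibition of 6-phosphogluconate dehydrogenase activity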); details: recombinant 6PGD, NADPH absorbance 341 nm; at 10 µM; stronger effect = higher value
Sequence of 6-phosphogluconate dehydrogenase, decarboxylating (Homo sapiens) (P52209 whole entry, looked up): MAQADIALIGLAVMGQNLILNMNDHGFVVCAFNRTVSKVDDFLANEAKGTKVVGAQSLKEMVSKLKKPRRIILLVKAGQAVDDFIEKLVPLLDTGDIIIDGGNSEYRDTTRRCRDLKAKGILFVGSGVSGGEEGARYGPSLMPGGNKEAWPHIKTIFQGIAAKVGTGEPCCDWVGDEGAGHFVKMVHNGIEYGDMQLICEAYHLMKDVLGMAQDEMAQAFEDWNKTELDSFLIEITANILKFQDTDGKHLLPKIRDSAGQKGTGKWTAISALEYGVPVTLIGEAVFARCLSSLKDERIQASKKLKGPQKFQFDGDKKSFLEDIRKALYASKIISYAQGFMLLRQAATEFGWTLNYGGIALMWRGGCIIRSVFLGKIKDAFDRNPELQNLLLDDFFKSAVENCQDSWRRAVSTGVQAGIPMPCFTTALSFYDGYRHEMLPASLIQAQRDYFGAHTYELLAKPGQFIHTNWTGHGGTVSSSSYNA

[10] = differential killing of epithelial or mesenchymal cells, primary screen, imaging, PC-3E GFP, TEM4-18 mCherry, co-culture (AID 1345086;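 active = compounds killing one labelled cell type while sparing the other, by normalised counts and ratio limits, not self-fluorescent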;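 for all read-outs here: cells exposed to compound for 72 h before imaging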;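 for red/green cell ratio (normalised): normalised mesenchymal count divided by normalised epithelial count so high means epithelial killing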); details: imaging cell counts, at 1 µM; for red/green cell ratio (normalised): actives lie on both sides, counts scaled to control wells, 1 = unselective
[11] = survival rescue of mitochondrial mutant cells in low glucose, primary screen, MELAS cybrids, Rieske KO mouse fibroblasts, CellTiter-Glo (AID 1508586;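 active = mean z-score across replicates of 1.96 or higher in either the MELAS or the Rieske mutant cell line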;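 note: z relative to plate mean and SD of compound and empty wells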)
F380Y = experiment: modulators of BK channel variants, profiling panel, selectivity assay, cell-based, U2OS BacMam, thallium flux, beta subunits (AID 1259406;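 active = thallium flux through the channel raised or lowered by more than 3 SD from vehicle-only wells, actives on both sides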;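 note: initial slope of Thallos dye fluorescence rise after thallium is added; log ratio against the mean of 0.3% DMSO vehicle wells on the same plate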); details: at 30 µM
F380Y/beta1 = experiment: as above; details: at 30 µM
F380Y/beta2Delta = experiment: as above; details: at 30 µM
F380Y/beta4 = experiment: as above; details: at 30 µM
[12] = molecular target: Calcium-activated potassium channel subunit alpha-1 (Homo sapiens) + Leucine-rich repeat-containing protein 26 (Homo sapiens) (UniProt Q12791+Q2I0M4); experiment: as above; details: F380Y/Slo1WT/gamma1, at 30 µM
Sequence of Calcium-activated potassium channel subunit alpha-1 (Homo sapiens) + Leucine-rich repeat-containing protein 26 (Homo sapiens) (Q2I0M4 whole entry, looked up, one chain of several): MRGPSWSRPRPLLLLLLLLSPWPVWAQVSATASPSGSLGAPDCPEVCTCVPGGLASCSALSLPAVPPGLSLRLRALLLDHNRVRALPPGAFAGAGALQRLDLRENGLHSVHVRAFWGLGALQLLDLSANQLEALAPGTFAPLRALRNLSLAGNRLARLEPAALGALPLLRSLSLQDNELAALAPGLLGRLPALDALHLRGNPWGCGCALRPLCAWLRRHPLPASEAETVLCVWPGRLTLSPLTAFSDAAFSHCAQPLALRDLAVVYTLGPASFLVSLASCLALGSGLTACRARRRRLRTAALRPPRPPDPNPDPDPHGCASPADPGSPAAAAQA

R275C = experiment: as above; details: at 30 µM
R275C/beta1 = experiment: as above; details: at 30 µM
[13] = ovarian cancer cell viability with rucaparib, profiling panel, oncology-focused library, rucaparib conditional (AID 1508598); details: patient-derived ovarian cancer cells, CellTiter-Glo viability, 144 h, stronger effect = lower value
[14] = measured here: epithelial PC-3E GFP cell survival
[15] = measured here: mesenchymal TEM4-18 mCherry cell survival
[16] = MELAS cybrid survival, CellTiter-Glo 48 h, stronger effect = higher value
[17] = Rieske KO mouse fibroblast survival, CellTiter-Glo 72 h

CCCCC(CC)COC(=O)c1ccc(N(C)C)cc1 (stereo not given)
0.5%: nuclear beta-catenin stimulation ([1]; stimulation, at 2 µM)
inactive: nuclear beta-catenin stimulation ([1]; at 10 µM) 0.3% | insulin secretion stimulation [2] -2.6% | viability decrease [3] 34.1% | tube area decrease [4] 0.5% | GLP1 secretion stimulation [5] -2.3% | inhibition of viability [6] 18% | viability decrease (inhibition) [7] 32.1% | viability decrease (inhibition) [8] 48.1%

NC12CC3CC(CC(C3)C1)C2
0.95: normalised cell number [10, 14]
inactive: nuclear beta-catenin stimulation ([1]; at 10 µM) 2.1% | insulin secretion stimulation [2] 2.4% | viability decrease [3] 7.6% | tube area decrease [4] 3.9% | GLP1 secretion stimulation [5] 6.5% | inhibition of viability [6] 30.7% | viability decrease (inhibition) [8] 14.6% | inhibition [9] -14.3% | red/green cell ratio (normalised) [10] 1.38 | z-score [11, 16] -0.372 and -0.42 and -0.564 | log fold change Tl+ flux (F380Y) -0.0507 | log fold change Tl+ flux (F380Y/beta1) 0.00169 | log fold change Tl+ flux (F380Y/beta2Delta) 0.0403 | log fold change Tl+ flux (F380Y/beta4) 0.0492 | log fold change Tl+ flux [12] 0.0152 | log fold change Tl+ flux (R275C) -0.00425 | log fold change Tl+ flux (R275C/beta1) 0.0102
active: viability decrease (inhibition) [7] 56.6%
1.32: normalised cell number [10, 15]
1.9%: nuclear beta-catenin stimulation ([1]; stimulation, at 2 µM)
-0.543 and 0.116 and -0.0986: z-score [11, 17]

O=C1CCC(N2C(=O)c3ccccc3C2=O)C(=O)N1 (stereo not given)
active: viability decrease (inhibition) [8] 53.7% | viability ([13]; at 0.000305 µM, OCI-C5x cells, without rucaparib) 95% | viability ([13]; at 0.000305 µM, OCI-P5x cells, with rucaparib 20 µM, 100% = cells with rucaparib alone) 99.4% | viability ([13]; at 0.00488 µM, OCI-C5x cells, without rucaparib) 99.5%
1.44: normalised cell number [10, 15]
-0.261 and 0.0412 and -1.15: z-score [11, 17]
2.1%: nuclear beta-catenin stimulation ([1]; stimulation, at 2 µM)
inactive: nuclear beta-catenin stimulation ([1]; at 10 µM) 2.4% | insulin secretion stimulation [2] 0.6% | viability decrease [3] -12.6% | tube area decrease [4] 5.6% | GLP1 secretion stimulation [5] -3.8% | inhibition of viability [6] 6.9% | viability decrease (inhibition) [7] 11.1% | inhibition [9] -1.45% | red/green cell ratio (normalised) [10] 1.17 | z-score [11, 16] -0.413 and 0.577 and -0.221 | viability ([13]; at 0.000305 µM, OCI-C5x cells, with rucaparib 10 µM, 100% = cells with rucaparib alone) 117% | viability ([13]; at 0.000305 µM, OCI-P5x cells, without rucaparib) 103% | viability ([13]; at 0.00122 µM, OCI-C5x cells, with rucaparib 10 µM, 100% = cells with rucaparib alone) 108% | viability ([13]; at 0.00122 µM, OCI-C5x cells, without rucaparib) 102% | viability ([13]; at 0.00122 µM, OCI-P5x cells, with rucaparib 20 µM, 100% = cells with rucaparib alone) 100% | viability ([13]; at 0.00122 µM, OCI-P5x cells, without rucaparib) 109% | viability ([13]; at 0.00488 µM, OCI-C5x cells, with rucaparib 10 µM, 100% = cells with rucaparib alone) 110% | viability ([13]; at 0.00488 µM, OCI-P5x cells, with rucaparib 20 µM, 100% = cells with rucaparib alone) 112% | viability ([13]; at 0.00488 µM, OCI-P5x cells, without rucaparib) 106% | viability ([13]; at 0.0195 µM, OCI-C5x cells, with rucaparib 10 µM, 100% = cells with rucaparib alone) 111% | viability ([13]; at 0.0195 µM, OCI-C5x cells, without rucaparib) 109% | viability ([13]; at 0.0195 µM, OCI-P5x cells, with rucaparib 20 µM, 100% = cells with rucaparib alone) 112% | viability ([13]; at 0.0195 µM, OCI-P5x cells, without rucaparib) 111% | viability ([13]; at 0.0781 µM, OCI-C5x cells, with rucaparib 10 µM, 100% = cells with rucaparib alone) 113% | viability ([13]; at 0.0781 µM, OCI-C5x cells, without rucaparib) 104% | viability ([13]; at 0.0781 µM, OCI-P5x cells, with rucaparib 20 µM, 100% = cells with rucaparib alone) 107% | viability ([13]; at 0.0781 µM, OCI-P5x cells, without rucaparib) 115% | viability ([13]; at 0.313 µM, OCI-C5x cells, with rucaparib 10 µM, 100% = cells with rucaparib alone) 114% | viability ([13]; at 0.313 µM, OCI-C5x cells, without rucaparib) 109% | viability ([13]; at 0.313 µM, OCI-P5x cells, with rucaparib 20 µM, 100% = cells with rucaparib alone) 112% | viability ([13]; at 0.313 µM, OCI-P5x cells, without rucaparib) 119% | viability ([13]; at 1.25 µM, OCI-C5x cells, with rucaparib 10 µM, 100% = cells with rucaparib alone) 114% | viability ([13]; at 1.25 µM, OCI-C5x cells, without rucaparib) 103% | viability ([13]; at 1.25 µM, OCI-P5x cells, with rucaparib 20 µM, 100% = cells with rucaparib alone) 116% | viability ([13]; at 1.25 µM, OCI-P5x cells, without rucaparib) 117% | viability ([13]; at 5 µM, OCI-C5x cells, with rucaparib 10 µM, 100% = cells with rucaparib alone) 116% | viability ([13]; at 5 µM, OCI-C5x cells, without rucaparib) 108% | viability ([13]; at 5 µM, OCI-P5x cells, with rucaparib 20 µM, 100% = cells with rucaparib alone) 114% | viability ([13]; at 5 µM, OCI-P5x cells, without rucaparib) 115% | log fold change Tl+ flux (F380Y) -0.00432 | log fold change Tl+ flux (F380Y/beta1) -0.0788 | log fold change Tl+ flux (F380Y/beta2Delta) -0.0091 | log fold change Tl+ flux (F380Y/beta4) 0.0329 | log fold change Tl+ flux [12] -0.00962 | log fold change Tl+ flux (R275C) 0.0291 | log fold change Tl+ flux (R275C/beta1) -0.0697
1.23: normalised cell number [10, 14]
